# PREPL inh = inhibits the human prolyl oligopeptidase-like enzyme | recombinant PREPL, fluorescence polarization activity-based probe | AID 2751 | 0.68% of 320,000 active | inhibition, % at 5.96 µM | Q4J6C6; in the data active = inhibition above about 43%;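 note: 0% = enzyme with DMSO and 100% = wells lacking enzyme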
# CHT inh = inhibits the human high affinity choline transporter | Q9GZV3 | 0.86% of 310,000 active | B-score at 10 µM | CHT-expressing cells, membrane potential dye, choline response; stronger effect = lower value | AID 488975;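 active = B-score over 3 SD under the library average, and starting fluorescence ratio not unusually high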;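 note: choline stimulus applied at its EC90 after an EC20 pre-addition; B-score computed on integrated fluorescence ratio after choline addition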
# CHT allo act = allosterically activates the human high affinity choline transporter. Q9GZV3. CHT-expressing cells, membrane potential dye, choline EC20; stronger effect = higher value; LV-AA mutant CHT in HEK293 cells. B-score at 10 µM. 0.49% of 310,000 active. AID 488977;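 active = initial fluorescence not abnormally high and integrated response B-score, plate-corrected, over 3 SD above library mean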
# AI-2 QS mod = modulates the Vibrio harveyi AI-2 quorum sensing system; activity change, % at 7.5 µM; 0.4% of 300,000 active; AID 2094; Vibrio harveyi JMH597 AI-2 luminescence/OD600 ratio, 9 h; stronger effect = lower value; strain lacks LuxN and CqsS sensors; 0 = neutral-control median; in the data active = activity change below about -75%, passing the limit was not always enough;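 note: luminescence divided by OD600 gain over 9 h not by final OD600 alone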
# ALR H2O2 inh = inhibitors of human sulfhydryl oxidase ALR; 3.8% of 290,000 active; purified ALR, DTT oxidation, H2O2 HRP-luminol luminescence; AID 485317; inhibition, % (test concentration not listed); P55789;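 active = mean replicate inhibition above about 79%, with every replicate also reaching it, limit read from the data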
# CHT act confirm = confirmation of human choline transporter (CHT) activators | shares compounds with CHT allo act | CHT-expressing cells, membrane potential dye fluorescence (FDSS); % of choline EC20–EC90 response window; HEK293 expressing CHT LV-AA mutant; choline added at its EC20 | activation, % at 10 µM | 91% of 2,500 active | AID 504833;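 active = primary screen active, with duplicate mean activation above negative control mean plus 3 SD, cut at about 11% in these data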
# HEK293 MP dye = CHT activator counter-screen hit in parental HEK293 cells; shares compounds with CHT allo act; membrane potential dye fluorescence (FDSS); measured after EC20 choline addition; ratio readout change at 10 µM, hits read low; 62% of 2,500 active;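 active = duplicate-averaged ratio beyond 3 SD from buffer wells, up or down, though filed actives are nearly all decreases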
# Numbers without * were called inactive; i = inactive; u = inconclusive; x = no result shown. In the library only some 5% were active in any assay of this set; here they are far more common.
SMILES,PREPL inh,CHT inh,CHT allo act,AI-2 QS mod,ALR H2O2 inh,CHT act confirm,HEK293 MP dye
Nc1ccc(C23CC4CC(CC(O)(C4)C2)C3)cc1,-1,i,i,7,x,x,x
O=C(Nc1cccc(Cl)c1)C1CCCN(S(=O)(=O)c2cnc[nH]2)C1 (stereo unspecified),20,i,i,19,-35,x,x
CC[n+]1c(C)n(-c2ccccc2)c2ccc(C(=O)OC)cc21,5,i,7.5*,15,1,32*,-29*
O=C(NC1CCCCCC1)C1c2ccccc2C(=O)N1Cc1cccs1 (stereo unspecified),6,i,i,-7,-7,x,x
Cc1cc(NCCCn2ccnc2)n2nc(-c3ccc(F)cc3)cc2n1,11,i,8*,51,43,42*,-71*
Cc1ccc2c(c1)S/C(=C/c1ccc[n+](C)c1)N2CCO,15,i,7*,22,40,34*,-49*
CC(C)C(=O)NNc1ccccc1,4,i,i,-2,42,x,x
CCc1cc(CC)c(/C=N/NC(N)=O)c(CC)c1,8,i,i,18,x,x,x
CN(C)c1cc[n+](CC(=O)Nc2ccc([N+](=O)[O-])cc2Cl)cc1,36,i,6.5*,4,-15,5,-33*
C/C(CC(=O)Nc1ccc(N(C)C)cc1)=N\NC(=O)c1ccncc1,3,i,i,18,-2,x,x
CCOC(=O)c1ccc(S(=O)(=O)NNC(=O)COc2ccccc2C)cc1,-7,i,i,14,-24,x,x
Fc1ccccc1Cc1noc(CN2CCN(c3ccc(Cl)cn3)CC2)n1,-24,i,i,31,-15,x,x
O=C(c1ccc(CS(=O)c2ccccc2Cl)o1)N1CCN(c2ccccc2)CC1 (stereo unspecified),17,i,6.4*,-5,u,17*,i
COc1ccc(CC(=O)N/N=C/c2cccnc2)cc1OC,2,i,i,18,-18,x,x
CCOc1cc2[nH]c(=S)n(CCCN3CCOCC3)c(=O)c2cc1OCC,8,i,i,22,50,x,x
O=C(CN1C(=O)NC2(CCCc3ccccc32)C1=O)c1ccccc1F (stereo unspecified),2,x,x,x,12,x,x
Cn1c(=NC(=O)C2=NNC(=O)CC2)sc2ccccc21,2,i,6.9*,23,40,54*,-32*
Cc1cc(N2CCN(C3CCCCC3)CC2)n2nc(C)nc2n1,-2,i,8.9*,7,-5,56*,-56*
CCOC(=O)c1ccc(NC(=S)NCCC2=CCCCC2)cc1,-5,i,i,-3,-3,x,x
CC(=O)Nc1ccc(NS(=O)(=O)c2ccc(CN3C(=O)c4cccnc4C3=O)cc2)cc1,1,i,i,27,-2,x,x
CC(C)C(=O)N1CCN(c2ccccc2NC(=O)c2cccc(Cl)c2)CC1,0,i,6.6*,30,-14,18*,i
Cn1nnc2c[n+](CC(=O)c3ccc4ccccc4c3)cc(Br)c21,12,i,10*,-15,4,58*,-94*
CCS(=O)(=O)N1CCN=C1SCc1ccccc1,-7,i,i,0,-5,x,x
Cc1ccc(-n2c(C)cc(/C=N/NC(N)=S)c2C)cc1,26,i,14*,33,2,33*,i
COc1cc(/C=C2\CCn3c2nc2cc(C(=O)O)ccc2c3=O)ccc1OC(F)F,6,i,i,71,25,26*,-32*
CC(=O)Nc1ccc(Nc2cc(C(C)C)nc3c(-c4ccccc4)c(C)nn23)cc1,15,i,i,-4,0,x,x
Cc1cccc(Oc2ccccc2N)c1,14,i,i,17,0,x,x
Cc1ccc(S(=O)(=O)N2CCCCC2)cc1NC(=O)CSc1ncccn1,2,x,x,x,-2,x,x
